Experimental data published in publication PMC7862700, “An all-to-all approach to the identification of sequence-specific readers for epigenetic DNA modifications on cytosine”.

Columns and labels:
Assay in all cases: DAPPL (digital affinity profiling via proximity ligation, sequencing); 10 mM Tris-HCl pH 7.5, 50 mM NaCl, 1 mM DTT, 4% glycerol, room temperature, 30 min; GST-TFs on glutathione beads, 16-mer random dsDNA library, 0.1% formaldehyde crosslink after washing; high values mean tight binding
[1] = target: T1, FLI1 (Homo sapiens, UniProt Q01543 1-452); details: protein: recombinant; tags: N-terminal GST; dsDNA, one strand shown
T1 sequence: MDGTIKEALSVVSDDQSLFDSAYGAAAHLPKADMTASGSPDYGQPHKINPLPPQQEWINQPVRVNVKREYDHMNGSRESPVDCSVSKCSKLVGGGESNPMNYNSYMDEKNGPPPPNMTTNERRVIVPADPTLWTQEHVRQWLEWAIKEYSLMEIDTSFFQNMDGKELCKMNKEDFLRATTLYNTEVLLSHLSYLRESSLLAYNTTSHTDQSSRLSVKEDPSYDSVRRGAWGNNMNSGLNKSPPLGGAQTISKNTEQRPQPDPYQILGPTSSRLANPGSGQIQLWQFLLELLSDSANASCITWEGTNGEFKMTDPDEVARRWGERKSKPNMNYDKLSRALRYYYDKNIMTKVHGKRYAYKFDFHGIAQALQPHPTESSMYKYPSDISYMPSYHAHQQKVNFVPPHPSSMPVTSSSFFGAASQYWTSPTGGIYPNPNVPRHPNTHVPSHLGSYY
Outline: (§1)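 Binding signal is given per hexamer as its read frequency for a factor divided by its frequency in the tag-only sample. GST-fused human transcription factors were expressed in yeast, captured on glutathione beads, barcoded with DNA and pooled with that sample, then incubated with 200 nmole of a 16-mer random double-stranded DNA library in Tris/NaCl/DTT/glycerol buffer for 30 min at room temperature. The pools were then washed, crosslinked, proximity-ligated, amplified by PCR and sequenced on an Illumina NextSeq500.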

[2] = target: T2, ELK1 (Homo sapiens, UniProt P19419 1-428); details: protein: recombinant; tags: N-terminal GST; dsDNA, one strand shown
T2 sequence: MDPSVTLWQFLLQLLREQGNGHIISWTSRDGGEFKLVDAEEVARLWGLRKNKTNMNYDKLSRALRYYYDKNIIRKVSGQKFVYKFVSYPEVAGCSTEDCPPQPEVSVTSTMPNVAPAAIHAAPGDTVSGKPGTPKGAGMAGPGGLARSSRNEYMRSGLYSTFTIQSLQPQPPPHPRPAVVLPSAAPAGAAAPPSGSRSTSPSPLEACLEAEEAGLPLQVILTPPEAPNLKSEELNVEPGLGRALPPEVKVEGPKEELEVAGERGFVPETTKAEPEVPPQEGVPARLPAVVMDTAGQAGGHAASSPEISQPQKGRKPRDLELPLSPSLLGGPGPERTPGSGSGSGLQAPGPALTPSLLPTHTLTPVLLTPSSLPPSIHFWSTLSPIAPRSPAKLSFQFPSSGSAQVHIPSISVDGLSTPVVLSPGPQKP
Outline: as §1

[3] = target: T3, GABPA (Homo sapiens, UniProt Q06546 1-454); details: protein: recombinant; tags: N-terminal GST; dsDNA, one strand shown
T3 sequence: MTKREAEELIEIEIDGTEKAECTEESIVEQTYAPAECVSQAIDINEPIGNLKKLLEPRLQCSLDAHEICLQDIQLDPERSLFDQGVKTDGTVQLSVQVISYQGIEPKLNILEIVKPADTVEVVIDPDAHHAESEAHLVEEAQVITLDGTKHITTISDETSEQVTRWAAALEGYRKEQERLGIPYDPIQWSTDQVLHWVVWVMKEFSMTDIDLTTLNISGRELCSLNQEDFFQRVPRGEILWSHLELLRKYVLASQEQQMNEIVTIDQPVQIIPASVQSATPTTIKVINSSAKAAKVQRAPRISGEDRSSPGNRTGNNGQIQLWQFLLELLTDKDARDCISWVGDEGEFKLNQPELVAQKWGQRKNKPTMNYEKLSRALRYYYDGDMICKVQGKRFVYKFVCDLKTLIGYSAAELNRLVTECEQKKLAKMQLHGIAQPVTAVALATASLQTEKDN
Outline: as §1

[4] = target: T4, ERG (Homo sapiens, UniProt P11308 1-479); details: protein: recombinant; tags: N-terminal GST; dsDNA, one strand shown
T4 sequence: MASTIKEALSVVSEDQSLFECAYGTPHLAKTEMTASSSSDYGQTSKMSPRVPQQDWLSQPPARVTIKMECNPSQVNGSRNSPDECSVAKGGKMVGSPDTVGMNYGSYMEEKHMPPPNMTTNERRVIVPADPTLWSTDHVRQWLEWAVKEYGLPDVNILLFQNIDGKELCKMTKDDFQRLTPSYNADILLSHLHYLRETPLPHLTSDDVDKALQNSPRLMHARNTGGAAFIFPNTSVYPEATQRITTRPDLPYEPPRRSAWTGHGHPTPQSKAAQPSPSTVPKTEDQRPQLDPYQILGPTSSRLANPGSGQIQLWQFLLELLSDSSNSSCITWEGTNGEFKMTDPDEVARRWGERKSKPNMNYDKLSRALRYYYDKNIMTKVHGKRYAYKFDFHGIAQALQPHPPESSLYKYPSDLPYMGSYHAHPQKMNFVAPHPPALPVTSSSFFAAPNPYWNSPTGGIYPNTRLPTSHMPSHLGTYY
Outline: as §1

[5] = target: ELF1 (Homo sapiens, UniProt P32519 1-619); details: protein: recombinant; tags: N-terminal GST; dsDNA, one strand shown
Outline: as §1

[6] = target: T5, EHF (Homo sapiens, UniProt Q9NZC4 1-300); details: protein: recombinant; tags: N-terminal GST; dsDNA, one strand shown
T5 sequence: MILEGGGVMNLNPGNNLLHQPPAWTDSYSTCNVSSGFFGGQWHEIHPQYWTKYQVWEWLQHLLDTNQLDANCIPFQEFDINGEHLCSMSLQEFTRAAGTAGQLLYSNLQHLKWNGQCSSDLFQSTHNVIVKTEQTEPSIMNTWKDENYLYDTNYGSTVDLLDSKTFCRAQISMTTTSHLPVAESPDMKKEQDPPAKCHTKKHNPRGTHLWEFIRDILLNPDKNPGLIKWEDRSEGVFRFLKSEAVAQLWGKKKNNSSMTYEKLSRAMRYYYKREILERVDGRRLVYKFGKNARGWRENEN
Outline: as §1

[7] = target: SPI1 (Homo sapiens, UniProt P17947 1-270); details: protein: recombinant; tags: N-terminal GST; dsDNA, one strand shown
Outline: as §1

[8] = target: SPIB (Homo sapiens, UniProt Q01892 1-262); details: protein: recombinant; tags: N-terminal GST; dsDNA, one strand shown
Outline: as §1

[9] = target: T6, ELK3 (Homo sapiens, UniProt P41970 1-407); details: protein: recombinant; tags: N-terminal GST; dsDNA, one strand shown
T6 sequence: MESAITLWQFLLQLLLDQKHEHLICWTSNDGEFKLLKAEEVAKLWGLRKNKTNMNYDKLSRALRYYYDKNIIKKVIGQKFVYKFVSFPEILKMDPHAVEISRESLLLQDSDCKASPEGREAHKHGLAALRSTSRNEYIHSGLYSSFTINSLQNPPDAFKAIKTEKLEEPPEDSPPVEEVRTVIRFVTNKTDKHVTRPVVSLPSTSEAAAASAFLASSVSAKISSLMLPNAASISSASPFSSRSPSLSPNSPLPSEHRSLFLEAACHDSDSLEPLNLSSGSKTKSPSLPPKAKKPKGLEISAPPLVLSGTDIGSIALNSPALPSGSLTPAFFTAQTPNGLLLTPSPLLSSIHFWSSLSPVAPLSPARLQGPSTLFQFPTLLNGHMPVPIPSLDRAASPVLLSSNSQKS
Outline: as §1

[10] = target: T7, FEV (Homo sapiens, UniProt Q99581 1-238); details: protein: recombinant; tags: N-terminal GST; dsDNA, one strand shown
T7 sequence: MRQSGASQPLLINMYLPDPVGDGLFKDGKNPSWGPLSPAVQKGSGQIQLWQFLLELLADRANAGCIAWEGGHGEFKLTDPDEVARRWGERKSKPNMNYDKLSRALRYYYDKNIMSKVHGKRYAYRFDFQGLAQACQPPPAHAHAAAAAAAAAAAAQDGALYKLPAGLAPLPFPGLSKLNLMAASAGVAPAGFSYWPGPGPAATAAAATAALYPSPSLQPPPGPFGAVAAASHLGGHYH
Outline: as §1

[11] = target: ETV5 (Homo sapiens, UniProt P41161 1-510); details: protein: recombinant; tags: N-terminal GST; dsDNA, one strand shown
Outline: as §1

[12] = target: HSF1 (Homo sapiens, UniProt Q00613 1-529); details: protein: recombinant; tags: N-terminal GST; chain copies: 3; dsDNA, one strand shown
Outline: as §1

[13] = target: T8, SPIC (Homo sapiens, UniProt Q8N5J4 1-248); details: protein: recombinant; tags: N-terminal GST; dsDNA, one strand shown
T8 sequence: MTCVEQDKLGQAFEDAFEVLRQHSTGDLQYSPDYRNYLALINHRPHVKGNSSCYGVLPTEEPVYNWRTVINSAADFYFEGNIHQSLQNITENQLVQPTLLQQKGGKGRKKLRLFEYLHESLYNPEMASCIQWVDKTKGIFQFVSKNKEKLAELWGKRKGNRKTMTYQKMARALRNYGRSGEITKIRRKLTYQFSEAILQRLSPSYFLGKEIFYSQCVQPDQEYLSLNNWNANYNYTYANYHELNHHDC
Outline: as §1

[14] = target: ELF4 (Homo sapiens, UniProt Q99607 1-663); details: protein: recombinant; tags: N-terminal GST; dsDNA, one strand shown
Outline: as §1

[15] = target: T9, ELK4 (Homo sapiens, UniProt P28324-2 1-405); details: protein: recombinant; tags: N-terminal GST; dsDNA, one strand shown
T9 sequence: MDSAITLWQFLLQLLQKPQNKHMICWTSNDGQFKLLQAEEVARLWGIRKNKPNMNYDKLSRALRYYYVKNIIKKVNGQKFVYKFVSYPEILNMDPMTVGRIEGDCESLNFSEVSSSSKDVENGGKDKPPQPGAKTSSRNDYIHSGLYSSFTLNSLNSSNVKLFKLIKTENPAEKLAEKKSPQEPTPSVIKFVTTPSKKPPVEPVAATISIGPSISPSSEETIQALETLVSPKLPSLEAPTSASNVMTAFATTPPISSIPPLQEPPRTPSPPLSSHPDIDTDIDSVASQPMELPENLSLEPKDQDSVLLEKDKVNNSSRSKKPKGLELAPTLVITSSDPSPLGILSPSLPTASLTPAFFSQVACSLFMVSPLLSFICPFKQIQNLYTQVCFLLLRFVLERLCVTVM
Outline: as §1

[16] = target: T10, ETV2 (Homo sapiens, UniProt O00321 1-342); details: protein: recombinant; tags: N-terminal GST; dsDNA, one strand shown
T10 sequence: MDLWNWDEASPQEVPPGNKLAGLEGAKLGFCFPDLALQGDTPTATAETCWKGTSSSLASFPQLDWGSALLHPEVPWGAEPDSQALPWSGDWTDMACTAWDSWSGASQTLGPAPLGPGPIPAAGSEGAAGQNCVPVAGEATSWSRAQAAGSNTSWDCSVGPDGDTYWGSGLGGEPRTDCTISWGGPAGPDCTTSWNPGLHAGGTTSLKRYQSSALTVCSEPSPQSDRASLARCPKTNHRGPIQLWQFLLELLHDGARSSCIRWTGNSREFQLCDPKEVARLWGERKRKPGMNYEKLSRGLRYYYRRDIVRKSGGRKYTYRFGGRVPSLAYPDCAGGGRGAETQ
Outline: as §1

[17] = target: T11, ELF3 (Homo sapiens, UniProt P78545 1-371); details: protein: recombinant; tags: N-terminal GST; dsDNA, one strand shown
T11 sequence: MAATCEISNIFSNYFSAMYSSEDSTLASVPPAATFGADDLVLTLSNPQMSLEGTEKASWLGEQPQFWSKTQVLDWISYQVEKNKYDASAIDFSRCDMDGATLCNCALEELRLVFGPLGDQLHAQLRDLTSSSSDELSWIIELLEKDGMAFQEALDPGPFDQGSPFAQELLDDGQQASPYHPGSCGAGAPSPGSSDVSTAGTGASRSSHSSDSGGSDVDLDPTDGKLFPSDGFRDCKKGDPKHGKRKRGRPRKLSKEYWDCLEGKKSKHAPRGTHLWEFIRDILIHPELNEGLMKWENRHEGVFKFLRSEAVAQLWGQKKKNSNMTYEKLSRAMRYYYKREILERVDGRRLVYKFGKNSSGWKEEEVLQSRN
Outline: as §1

[18] = target: CRX (Homo sapiens, UniProt O43186 1-299); details: protein: recombinant; tags: N-terminal GST; dsDNA, one strand shown
Outline: as §1

[19] = target: ETV1 (Homo sapiens, UniProt P50549 1-477); details: protein: recombinant; tags: N-terminal GST; dsDNA, one strand shown
Outline: as §1

Chain of ETV5 (P41161 whole entry): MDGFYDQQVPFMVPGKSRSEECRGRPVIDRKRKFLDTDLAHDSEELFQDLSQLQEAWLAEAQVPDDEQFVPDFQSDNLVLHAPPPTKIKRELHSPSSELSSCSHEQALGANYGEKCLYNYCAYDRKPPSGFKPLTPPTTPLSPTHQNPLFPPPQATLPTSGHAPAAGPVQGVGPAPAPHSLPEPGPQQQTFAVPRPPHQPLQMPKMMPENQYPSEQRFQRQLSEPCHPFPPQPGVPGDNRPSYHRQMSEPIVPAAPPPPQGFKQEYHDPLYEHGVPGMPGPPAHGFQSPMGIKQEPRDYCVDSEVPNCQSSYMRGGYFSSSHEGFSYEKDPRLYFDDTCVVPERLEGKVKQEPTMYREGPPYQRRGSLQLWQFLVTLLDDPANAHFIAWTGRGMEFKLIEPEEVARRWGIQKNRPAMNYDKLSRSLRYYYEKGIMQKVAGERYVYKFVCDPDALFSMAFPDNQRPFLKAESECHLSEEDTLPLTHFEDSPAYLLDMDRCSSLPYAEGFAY
Chain of HSF1 (Q00613 whole entry): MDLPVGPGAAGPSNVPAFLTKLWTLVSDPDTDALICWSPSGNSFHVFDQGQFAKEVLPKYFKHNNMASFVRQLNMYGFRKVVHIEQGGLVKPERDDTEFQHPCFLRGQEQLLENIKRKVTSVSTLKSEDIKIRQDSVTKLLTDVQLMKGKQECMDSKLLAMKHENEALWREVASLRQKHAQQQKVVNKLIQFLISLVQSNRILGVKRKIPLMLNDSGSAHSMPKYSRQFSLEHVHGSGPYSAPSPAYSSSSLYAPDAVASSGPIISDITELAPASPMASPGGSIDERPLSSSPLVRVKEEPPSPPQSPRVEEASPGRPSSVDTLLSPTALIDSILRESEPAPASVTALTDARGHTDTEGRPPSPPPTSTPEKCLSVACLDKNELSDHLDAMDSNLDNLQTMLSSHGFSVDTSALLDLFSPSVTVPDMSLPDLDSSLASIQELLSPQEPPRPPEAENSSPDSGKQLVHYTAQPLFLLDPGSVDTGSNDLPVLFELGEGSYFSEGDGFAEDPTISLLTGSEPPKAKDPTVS
Chain of ELF4 (Q99607 whole entry): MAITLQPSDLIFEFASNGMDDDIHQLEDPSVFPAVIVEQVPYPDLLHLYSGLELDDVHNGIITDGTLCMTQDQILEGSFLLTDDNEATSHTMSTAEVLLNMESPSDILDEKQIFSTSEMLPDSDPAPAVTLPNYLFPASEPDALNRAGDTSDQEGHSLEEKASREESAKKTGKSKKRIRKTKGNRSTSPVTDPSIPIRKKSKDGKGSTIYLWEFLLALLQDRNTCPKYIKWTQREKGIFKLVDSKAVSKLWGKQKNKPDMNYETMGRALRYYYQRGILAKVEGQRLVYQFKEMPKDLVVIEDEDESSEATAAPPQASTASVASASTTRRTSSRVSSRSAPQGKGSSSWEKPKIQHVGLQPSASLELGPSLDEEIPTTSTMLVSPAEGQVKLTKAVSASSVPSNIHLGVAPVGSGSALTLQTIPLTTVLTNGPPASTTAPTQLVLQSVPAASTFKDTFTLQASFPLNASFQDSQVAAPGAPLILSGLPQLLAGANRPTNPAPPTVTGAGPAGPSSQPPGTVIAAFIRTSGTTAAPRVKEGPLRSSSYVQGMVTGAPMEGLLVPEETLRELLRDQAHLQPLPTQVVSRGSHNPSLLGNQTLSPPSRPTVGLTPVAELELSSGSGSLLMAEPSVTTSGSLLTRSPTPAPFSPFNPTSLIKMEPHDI
Chain of ETV1 (P50549 whole entry): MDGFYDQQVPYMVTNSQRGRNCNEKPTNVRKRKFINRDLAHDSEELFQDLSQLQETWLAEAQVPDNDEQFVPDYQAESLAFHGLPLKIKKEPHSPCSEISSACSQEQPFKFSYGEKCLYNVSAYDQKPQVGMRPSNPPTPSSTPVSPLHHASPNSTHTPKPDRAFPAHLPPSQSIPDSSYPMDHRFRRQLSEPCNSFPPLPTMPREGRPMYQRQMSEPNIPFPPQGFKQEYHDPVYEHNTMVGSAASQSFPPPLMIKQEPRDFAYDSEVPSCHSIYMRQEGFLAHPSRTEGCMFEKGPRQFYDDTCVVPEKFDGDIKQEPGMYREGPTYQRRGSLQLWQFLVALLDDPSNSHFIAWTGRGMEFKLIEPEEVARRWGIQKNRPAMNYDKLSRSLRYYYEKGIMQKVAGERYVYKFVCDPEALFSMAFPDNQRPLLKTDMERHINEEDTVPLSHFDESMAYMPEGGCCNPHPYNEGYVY
Chain of SPIB (Q01892 whole entry): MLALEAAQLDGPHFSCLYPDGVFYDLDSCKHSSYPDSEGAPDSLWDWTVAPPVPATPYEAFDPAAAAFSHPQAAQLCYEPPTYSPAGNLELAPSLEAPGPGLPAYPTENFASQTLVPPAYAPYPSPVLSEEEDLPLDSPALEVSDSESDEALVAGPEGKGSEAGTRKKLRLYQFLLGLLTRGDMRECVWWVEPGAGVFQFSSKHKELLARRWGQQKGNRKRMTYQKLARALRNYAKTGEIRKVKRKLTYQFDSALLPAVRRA
Chain of CRX (O43186 whole entry): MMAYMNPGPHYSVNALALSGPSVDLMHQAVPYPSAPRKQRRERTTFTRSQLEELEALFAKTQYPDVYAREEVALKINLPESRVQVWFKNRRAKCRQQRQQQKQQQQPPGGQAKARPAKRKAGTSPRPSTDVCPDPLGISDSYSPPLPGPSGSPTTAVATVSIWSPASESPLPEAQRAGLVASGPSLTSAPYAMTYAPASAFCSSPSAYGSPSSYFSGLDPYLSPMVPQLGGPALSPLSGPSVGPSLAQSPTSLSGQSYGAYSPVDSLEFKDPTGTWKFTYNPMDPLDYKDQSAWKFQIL
Chain of ELF1 (P32519 whole entry): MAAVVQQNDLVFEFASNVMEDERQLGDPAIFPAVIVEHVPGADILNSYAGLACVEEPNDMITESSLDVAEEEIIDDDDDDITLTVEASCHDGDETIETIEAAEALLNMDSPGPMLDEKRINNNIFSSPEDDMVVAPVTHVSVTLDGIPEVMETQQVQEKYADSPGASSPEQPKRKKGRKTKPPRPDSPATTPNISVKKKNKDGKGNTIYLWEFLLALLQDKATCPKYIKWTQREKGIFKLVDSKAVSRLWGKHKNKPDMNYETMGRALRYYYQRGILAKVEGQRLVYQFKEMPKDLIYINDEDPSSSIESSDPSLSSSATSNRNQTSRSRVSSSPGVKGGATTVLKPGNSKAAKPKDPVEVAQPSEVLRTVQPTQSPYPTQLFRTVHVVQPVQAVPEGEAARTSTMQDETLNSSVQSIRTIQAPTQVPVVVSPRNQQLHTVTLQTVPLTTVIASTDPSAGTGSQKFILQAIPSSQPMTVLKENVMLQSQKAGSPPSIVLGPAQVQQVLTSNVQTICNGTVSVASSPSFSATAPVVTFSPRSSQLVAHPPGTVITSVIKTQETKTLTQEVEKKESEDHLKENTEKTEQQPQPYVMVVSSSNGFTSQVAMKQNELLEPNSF

Which results are given for CTACTA?
binding signal [1]: 1.32 fold enrichment (6-mer frequency, TF over GST control); binding signal [2]: 1.36 fold enrichment (6-mer frequency, TF over GST control); binding signal [3]: 1.34 fold enrichment (6-mer frequency, TF over GST control); binding signal [4]: 1.24 fold enrichment (6-mer frequency, TF over GST control); binding signal [5]: 1.39 fold enrichment (6-mer frequency, TF over GST control); binding signal [6]: 1.33 fold enrichment (6-mer frequency, TF over GST control); binding signal [7]: 1.32 fold enrichment (6-mer frequency, TF over GST control); binding signal [8]: 1.3 fold enrichment (6-mer frequency, TF over GST control); binding signal [9]: 1.37 fold enrichment (6-mer frequency, TF over GST control); binding signal [10]: 1.27 fold enrichment (6-mer frequency, TF over GST control); binding signal [11]: 1.31 fold enrichment (6-mer frequency, TF over GST control); binding signal [12]: 1.43 fold enrichment (6-mer frequency, TF over GST control); binding signal [13]: 1.4 fold enrichment (6-mer frequency, TF over GST control); binding signal [14]: 1.29 fold enrichment (6-mer frequency, TF over GST control); binding signal [15]: 1.37 fold enrichment (6-mer frequency, TF over GST control); binding signal [16]: 1.23 fold enrichment (6-mer frequency, TF over GST control); binding signal [17]: 1.35 fold enrichment (6-mer frequency, TF over GST control); binding signal [18]: 1.36 fold enrichment (6-mer frequency, TF over GST control); binding signal [19]: 1.18 fold enrichment (6-mer frequency, TF over GST control)
